From ChEMBL document CHEMBL4513216, “Probing the Open Global Health Chemical Diversity Library for Multistage-Active Starting Points for Next-Generation Antimalarials” (ACS Infect Dis, 2020)
About 8,600 (12%) of roughly 69,000 compounds showed an effect of 50% or more. The sample as a whole holds a higher share of strong results than the screen did.

These compounds were tested on Plasmodium berghei (assay: Screen against P. berghei liver stage (PbLuc), transformed with Luciferase, at 10uM). Settings: tested at 10 uM.
Assay type: functional, HepG2

Compared with Cc1ccc(CN2CCC[C@]3(C(=O)O)CN(CC4CC4)C[C@@H]3C2)s1, CC1=N[C@@]2(CC[C@@H]3CN(CC4CC4)C[C@@H]32)C(=O)N1CC1CC1 is higher in INHIBITION: -27.6% for the first, 12.4% for the second.

Compared with COCC(=O)N1CCN(Cc2cc(F)cc(Br)c2)CC1, Cc1cccnc1CN1CCN(C(=O)c2ccn(C(C)(C)C)c2)CC1 is higher in INHIBITION: -10.9% for the first, 45% for the second.

Going from CN(C)CCOCc1nnc2n1CCN(Cc1ccco1)C2 to CCc1nnc2n1CCN(Cc1csc(Cc3ccccc3)n1)C2, the INHIBITION rises from -13.7% to 19.2%.

Going from Cc1ccc(C2COCCN2C(=O)c2ccc(C#N)cc2)o1 (stereo not given) to CCc1ccc(C2COCCN2C(=O)Nc2ccc(C#N)cc2)o1 (stereo not given), the INHIBITION rises from 32% to 65.3%.

Going from CCc1ccc(C2COCCN2C(=O)Nc2cc(C)on2)o1 (stereo not given) to CCc1ccc(C2COCCN2C(=O)Nc2cccc(C(C)=O)c2)o1 (stereo not given), the INHIBITION rises from -107% to -2.9%.

Compared with CCc1ccc(C2COCCN2C(=O)Nc2ccc(C(N)=O)c(Cl)c2)o1 (stereo not given), CCc1ccc(C2COCCN2C(=O)NCc2cccc(C#N)c2)o1 (stereo not given) is lower in INHIBITION: 78.3% for the first, -92.8% for the second.

Compared with CNC(=O)C1CN(Cc2c[nH]cn2)CCN(C2CCOCC2)C1 (stereo not given), CNC(=O)N1CC[C@@H]2CN(Cc3ccccc3)S(=O)(=O)[C@@H]2CC1 is lower in INHIBITION: 25.6% for the first, 23.1% for the second.

First: CC(C)Oc1ccc(C(=O)N2CCCSCC2CN(C)C)cc1 (stereo not given)
Second: CN(Cc1ccncc1)C1CC2(CCN(C(=O)c3ccnnc3)CC2)C1
The INHIBITION of the first is higher: 36.6% for the first, -5.63% for the second.

First: O=C(COC[C@H]1CC[C@H]2[C@H](CCN2c2ccccn2)O1)N1CCCC1
Second: O=C(COc1cccc(Cl)c1)N1CCOCC(O)(CN2CCCC2)C1 (stereo not given)
The INHIBITION of the first is lower: -37.4% for the first, -18.9% for the second.

Compared with Cc1nccn1CCN(C)C(=O)c1cn(CC2CCCCC2)nn1, CCCn1nccc1-c1nccnc1CC1CCN(C(C)=O)C1 (stereo not given) is lower in INHIBITION: 41.8% for the first, 7.19% for the second.

Compared with COc1ccnc(NC(=O)CSCc2cccnc2)c1, COc1cccc(CSCC(=O)NCc2cccnc2)c1 is higher in INHIBITION: 36.9% for the first, 54.5% for the second.

First: OCc1ccc(Cl)c(NCc2cccnc2)c1
Second: COCc1cccc(NCc2cccnc2)c1
The INHIBITION of the first is lower: 3.16% for the first, 36.5% for the second.

First: Cc1cc(NCc2cccnc2)n2nc(C)cc2n1
Second: CCSc1cccc(NCc2cccnc2)c1
The INHIBITION of the first is lower: -10.4% for the first, 85.2% for the second.

Going from CCSCc1cccc(NCc2cccnc2)c1 to COc1cccc(CNCc2cccnc2)c1, the INHIBITION falls from 61.6% to 13.7%.

Going from CCOCc1nnc(NCc2cccnc2)o1 to CCCc1nnc(NCCCn2nc(C)c(Cl)c2C)o1, the INHIBITION rises from -0.897% to 16.1%.

First: CCCc1nn(Cc2ccc(Br)s2)c(=O)o1
Second: CCNC(=O)NCCCn1nc2ccccn2c1=O
The INHIBITION of the first is higher: 40.5% for the first, -12.2% for the second.

First: CCc1nc(CN2CCCN(C(=O)CC(C)OC)CC2)cs1 (stereo not given)
Second: CCc1csc(C2CCCN(C(=O)c3ccc4[nH]nnc4c3)C2)n1 (stereo not given)
The INHIBITION of the first is higher: 43.3% for the first, -10.1% for the second.

First: CN(Cc1nccn1CC(F)(F)F)C(=O)c1cccc(C#N)c1
Second: COc1ccccc1CN(C)Cc1ccnc(C2CCCO2)n1 (stereo not given)
The INHIBITION of the first is higher: 41.1% for the first, 14.755% for the second.

First: CC(NC(=O)CNc1cc2c(cc1Cl)OCCO2)c1ccco1 (stereo not given)
Second: Cn1cc2c(n1)C(CNCc1ccco1)OCC2 (stereo not given)
The INHIBITION of the first is lower: -10.3% for the first, 15.4% for the second.

Compared with O=C(Nc1ccc(-c2cnc(NCCO)nc2)cc1)[C@@H]1CCCCN1, O=C(NCCO)C1(Cc2ccccc2-c2cccnc2)CCOCC1 is lower in INHIBITION: 23.4% for the first, -43% for the second.

Going from CCCn1nc2c(cc1=O)CN(Cc1ccccn1)CC2 to CCCn1nc2c(cc1=O)CN(Cc1cc(C)on1)CC2, the INHIBITION falls from 58.3% to 40.1%.

Going from CCCn1nc2c(cc1=O)CN(CCCS(N)(=O)=O)CC2 to CCCn1nc2c(cc1=O)CN(CCS(C)(=O)=O)CC2, the INHIBITION rises from 47.6% to 70.1%.

First: CCCn1nc2c(cc1=O)CN(Cc1nc(C)c3ccccc3n1)CC2
Second: CCCn1nc2c(cc1=O)CN(CCN1CCCC1=O)CC2
The INHIBITION of the first is higher: 34.6% for the first, -7.35% for the second.

First: CC(NC(=O)NCCc1nc(C(F)(F)F)cs1)C(=O)N(C)C (stereo not given)
Second: COCc1noc(Cn2c(C)cc(C(F)(F)F)cc2=O)n1
The INHIBITION of the first is lower: -15.5% for the first, 41.2% for the second.

First: O=C([C@H]1C[C@H]2OCC[C@H]2N(Cc2cccnc2)C1)N1CCCO1
Second: O=C(C1CCC1)N1C[C@@H]2CCN(c3cccnc3)C[C@@H]2C1
The INHIBITION of the first is higher: 38.1% for the first, 5.96% for the second.

First: CCn1nccc1CNC(=O)C1CCC1
Second: Cc1cc(C(=O)Nc2ccn(CCCN3CCCC3)n2)c(C)o1
The INHIBITION of the first is higher: 21.8% for the first, 18.2% for the second.

First: c1cnc(NCc2nnn3c2CN(Cc2cccs2)CCC3)nc1
Second: COc1cccc2ccc(CN3CCN(c4ncccn4)CC3)nc12
The INHIBITION of the first is lower: 24.9% for the first, 39.8% for the second.

Compared with Cc1nc(NCc2nnc(C)n2C)c2c(CC(C)C)csc2n1, CCC(C)(CC)NC(=O)COc1nn(C)c2nc(C)cc(C)c12 is higher in INHIBITION: 46.6% for the first, 48.1% for the second.

First: c1cncc(N2CC[C@@H]3CN(CC4CC4)C[C@@H]3C2)c1
Second: O=C(CC1CC1)N1C[C@@H]2CCN(c3cccnc3)C[C@@H]2C1
The INHIBITION of the first is higher: 57.4% for the first, 19.8% for the second.

First: COC(=O)N1CCCCC1C(=O)N1CCCN(c2ccnc(C)c2)CC1 (stereo not given)
Second: COC(=O)N1CCCCC1C(=O)N1CCN(c2ncccc2C)CC1 (stereo not given)
The INHIBITION of the first is higher: 15.9% for the first, 12.7% for the second.

Compared with c1cnc(N2C[C@H]3CCN(c4cccnc4)C[C@H]3C2)nc1, FC(F)(F)c1ccnc(N2C[C@H]3CCN(c4cccnc4)C[C@H]3C2)n1 is higher in INHIBITION: -0.113% for the first, 5.96% for the second.

Going from O=C(c1ccc(F)cc1)N1C[C@@H]2CCN(c3cccnc3)C[C@@H]2C1 to Fc1cccc(N2C[C@H]3CCN(c4cccnc4)C[C@H]3C2)c1, the INHIBITION rises from 43.9% to 50.5%.

Compared with COC(=O)N1CCCCC1C(=O)N1CCN(c2cccnc2)CC1 (stereo not given), O=C(C1CCCC1)N1C[C@@H]2CCN(c3cccnc3)C[C@@H]2C1 is lower in INHIBITION: 82.2% for the first, 54.4% for the second.

First: O=C(CC1CCCC1)N1C[C@@H]2CCN(c3cccnc3)C[C@@H]2C1
Second: CCN1CCO[C@@H]2CN(C(=O)COC3CCCC3)C[C@@H]2C1
The INHIBITION of the first is higher: 60.7% for the first, 0.804% for the second.

Going from O=S(=O)(C1CC1)N1CCC2(CCN(Cc3nccs3)CC2)CC1 to CN(Cc1cccnc1)C1CC2(CCN(Cc3ccccn3)CC2)C1, the INHIBITION rises from -12.1% to 50.9%.

Going from CC1CN(C)c2ccccc2CN1CCn1cncn1 (stereo not given) to CN(Cc1ccccn1)C1CC2(CCN(Cc3cccnc3)CC2)C1, the INHIBITION falls from 38% to 33%.

Compared with CNc1ncc(CN2CCCC2c2[nH]ncc2C(=O)N(C)C)cn1 (stereo not given), CC(=O)N(Cc1ncc(C)o1)C1CCN(Cc2cnc(C)s2)C1 (stereo not given) is lower in INHIBITION: 20.2% for the first, 14.2% for the second.

First: CCCc1nnc(SCc2cc(=O)n3c4c(sc3n2)CCCC4)[nH]1
Second: CCCc1noc(C2CCN(S(=O)(=O)c3cccs3)CC2)n1
The INHIBITION of the first is lower: -4.35% for the first, 4.97% for the second.

Going from O=C(C1CN(c2ncc(F)cn2)CC12CCOCC2)N1CC=CC1 (stereo not given) to CN(Cc1cccnc1)C1CC2(CCN(C(=O)c3ccnnc3)CC2)C1, the INHIBITION rises from 37.8% to 53.9%.

Compared with CN(CC(C)(CO)CO)C(=O)Nc1cc(F)cc(F)c1, CCCNC(c1cccnc1)c1ccc(F)cc1F (stereo not given) is lower in INHIBITION: 18.9% for the first, 12.9% for the second.

Going from Cc1cccc(NC(=O)N2CCCn3cnc(CN4CCCC4)c3C2)c1 to COc1cccc2ccc(CN3CCN(c4ncccc4C)CC3)nc12, the INHIBITION rises from 15.1% to 61.1%.

Compared with COCCN1C(=O)[C@]2(CC[C@@H]3CN(C(=O)NCC(C)C)C[C@@H]32)N=C1C, COCCN1C(=O)[C@]2(CC[C@@H]3CN(C(=O)NC(C)C)C[C@@H]32)N=C1C is higher in INHIBITION: 18.1% for the first, 57.1% for the second.

First: CC1=N[C@@]2(CC[C@@H]3CN(CC4CC4)C[C@@H]32)C(=O)N1CC(C)C
Second: CC1=N[C@@]2(CC[C@@H]3CN(CC(C)C)C[C@@H]32)C(=O)N1CC(C)C
The INHIBITION of the first is higher: 74.2% for the first, 39.2% for the second.

Compared with COCCN1C(=O)[C@]2(CC[C@@H]3CN(C(=O)NC4CCCC4)C[C@@H]32)N=C1C, Cc1ccc(CNC(C)c2ccc(OCC(=O)NC3CC3)cc2)o1 (stereo not given) is higher in INHIBITION: 20.2% for the first, 40% for the second.

Compared with Cc1csc(N2CCN(Cc3nnsc3Cl)CC2C)n1 (stereo not given), CCOc1ccc(CN2CCC(c3ccn[nH]3)C2)cc1CO (stereo not given) is lower in INHIBITION: 45.2% for the first, 43.85% for the second.

Going from O=C(c1ccco1)N1CCOCC2(C1)CN(c1ccoc1)C(=O)CO2 (stereo not given) to CN(Cc1cccnc1)C1CC2(CCN(C(=O)c3cscn3)CC2)C1, the INHIBITION falls from -8.28% to -18.5%.

Going from CC(C)CC1SCC(=O)Nc2c1cnn2-c1ccc(F)cc1 (stereo not given) to O=c1n(CCNCc2cccc3ccccc23)nc2ccccn12, the INHIBITION rises from 28.4% to 28.8%.

Going from CN(C)C(=O)[C@H]1C[C@H]2[C@H](CCN2Cc2ccc3c(c2)OCO3)O1 to CN(Cc1cccnc1)C1CC2(CCN(C(=O)c3cnccn3)CC2)C1, the INHIBITION rises from 18.5% to 21.7%.

First: O=c1n(CCNCc2ccc3ccccc3c2)nc2ccccn12
Second: O=c1n(CCNc2cccc3ccccc23)nc2ccccn12
The INHIBITION of the first is lower: -23.4% for the first, 65.2% for the second.

Going from CCC(=O)CNC(=O)CCn1nc2ccccn2c1=O to CCSCCC(=O)NCCn1nc2ccccn2c1=O, the INHIBITION falls from 69.8% to 37.7%.

First: CC(C)C[C@H](N)C(=O)N1CC2(CCNCC2)c2cc(Cl)ccc21
Second: CN(Cc1cccnc1)C1CC2(CCN(c3ccccn3)CC2)C1
The INHIBITION of the first is lower: -28.2% for the first, 47.8% for the second.

Compared with COc1cccc2ccc(CN3CCN(c4ccncc4)CC3)nc12, CN(Cc1ccccn1)C1CC2(CCN(Cc3ccccn3)CC2)C1 is higher in INHIBITION: 25.3% for the first, 47.4% for the second.

Work on CN(Cc1cccnc1)C1CC2(CCN(Cc3cccnc3)CC2)C1 yielded an INHIBITION of 70.7%.
